# Assay outcomes deposited in PubChem by National Center for Advancing Translational Sciences (NCATS).
# Most compounds without a hit are left out; they make up all but 12% or so of the library.
# Pf growth 48h: Primary qHTS for delayed death inhibitors of the malarial parasite plastid, 48 hour incubation. Potency, µM (highest dose often 28.7 µM), for the others: at the top dose activity change, negative = inhibition, most hits filed as inhibitors. P. falciparum luciferase growth in erythrocytes, 48 h. 310,000 tested, 5.9% active; also: % is scaled to controls: 0 for no effect and ±100 for the full control effect
#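 Luciferase-expressing P. falciparum in infected erythrocytes (2% hematocrit, 0.1% parasitemia final) in RPMI 1640/0.5% Albumax were exposed to compound for 48 hours at 37 C, 5% CO2; growth read as luminescence.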
# SARS PLpro yeast: qHTS of Yeast-based Assay for SARS-CoV PLP; S. cerevisiae expressing SARS-CoV PLpro, growth rescue; Potency, µM (top dose mostly 32.9 µM), for the others: top-dose activity, positive = growth rescue, actives largely listed as activators; 330,000 tested, 0.19% active; calls by dose curve; also: 0% is about no effect; nearly all actives have a fitted effect of over 55% in size
# AmpC inh detg: qHTS Inhibitors of AmpC Beta-Lactamase (assay with detergent); P00811; AmpC hydrolysis of nitrocefin, absorbance 480 nm, 0.01% Triton; Potency, µM (highest dose often 114 µM), inactives show at the top dose activity change, negative = inhibition, hits mostly inhibitors; 370,000 tested, 0.041% active;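 also: 0% = no-compound wells and -100% = no-enzyme wells; nearly all actives have a fitted effect of over 25% in size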
# Target sequence (P00811 whole entry, looked up): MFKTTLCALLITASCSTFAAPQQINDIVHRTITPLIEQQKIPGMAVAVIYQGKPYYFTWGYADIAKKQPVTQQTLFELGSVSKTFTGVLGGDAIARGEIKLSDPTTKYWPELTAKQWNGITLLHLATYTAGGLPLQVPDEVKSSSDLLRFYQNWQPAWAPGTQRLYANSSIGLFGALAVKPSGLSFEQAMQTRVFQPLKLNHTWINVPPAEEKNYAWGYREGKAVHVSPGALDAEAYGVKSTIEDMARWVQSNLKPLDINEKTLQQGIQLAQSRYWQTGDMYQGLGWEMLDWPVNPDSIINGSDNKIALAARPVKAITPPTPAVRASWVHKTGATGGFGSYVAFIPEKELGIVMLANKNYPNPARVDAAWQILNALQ
#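 20 mM phosphate pH 7.0 + 0.01% (detergent screen) or 0.0001% Triton X-100; 5.3 nM AmpC reagent; cpd preinc 15 min RT; nitrocefin (800 uM stock) to start; A480 q20 s × 4 min; Activity was normalised to no-enzyme and no-compound control wells.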
# Sm TGR inh: qHTS Assay for the Inhibitors of Schistosoma Mansoni Peroxiredoxins; 360,000 tested, 3% active; Potency, µM (highest dose often 114 µM), for inactives: top-dose activity change, negative = inhibition, actives largely listed as inhibitors; Schistosoma mansoni thioredoxin glutathione reductase (TGR), Q962Y6; purified TGR, DTNB reduction, TNB absorbance 405 nm; also: % is scaled to controls: 0 for no effect and ±100 for the full control effect; nearly all actives have a fitted effect of over 60% in size
#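 TGR 20 nM + NADPH 100 uM (dispensed conc.), cpd preinc 15 min RT; start with NADPH (500 uM addition) then DTNB (15 mM addition). Kinetic TNB absorbance, 405 nm filter. Four-parameter Hill fit across titration.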
# Pf growth 96h: Primary qHTS for delayed death inhibitors of the malarial parasite plastid, 96 hour incubation; Potency, µM (top dose mostly 28.7 µM), inactives show top-dose activity change, negative = inhibition, actives largely listed as inhibitors; 320,000 tested, 6.9% active; P. falciparum luciferase reporter growth, 96 h; also: % is scaled to controls: 0 for no effect and ±100 for the full control effect
#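 Delayed-death screen, second-generation endpoint: infected erythrocytes, 2% hematocrit, 0.05% parasitemia final; 96 hours at 37 C, 5% CO2; luciferase detection reagent; luminescence decrease equals reduced growth.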
# AmpC no deterg: qHTS Inhibitors of AmpC Beta-Lactamase (assay without detergent). Potency, µM (series often up to 57.1 µM), for the others: top-dose activity change, negative = inhibition, actives largely listed as inhibitors. AID 485341, 2010. AmpC nitrocefin hydrolysis, absorbance 480 nm, 0.0001% Triton. P00811. 330,000 tested, 0.52% active;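 also: plate controls were no compound for no effect and no enzyme for full effect; nearly all actives have a fitted effect of over 20% in size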
#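 AmpC (5.3 nM in the dispensed reagent) in 20 mM phosphate pH 7.0 with 0.01% (detergent screen) or 0.0001% Triton X-100 was preincubated with compounds for 15 min at room temperature. Nitrocefin was then added from an 800 uM solution, and hydrolysis was followed at 480 nm.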
# Active calls of the source: *; i = inactive; ? = inconclusive; / = no result given; [ ] = another dose, or the depositor's remark. Unless noted, calls follow the shape of the dose curve; as a rule, active = well fitted curve in the direction sought with a large enough effect; inconclusive = small, poorly fitted or top-dose-only effect, or another doubt; inactive = no such curve, though single readings can be large; an effect the other way counts as inactive or inconclusive. Potency is read from the fitted curve at half-maximal effect.
SMILES,Pf growth 48h,SARS PLpro yeast,AmpC inh detg,Sm TGR inh,Pf growth 96h,AmpC no deterg
COc1ccccc1N(C(=O)c1snc(C(N)=O)c1N)C(C(=O)NC1CCCC1)c1ccc(N(C)C)cc1 (centres undefined),13µM*,7%,-6%,1%,5%,-9%
Cc1onc(-c2ccccc2Cl)c1C(=O)O/N=C(\N)c1ccccc1,?,-3%,4%,?,17%,-30%
CC(C)OC(=O)Nc1ccc2c(c1)N(C(=O)N1CCN(C)CC1)c1ccccc1CC2,0%,-3%,4%,1%,?,127%
C/C(=N\S(=O)(=O)c1ccc(C)cc1)N1CCN(S(=O)(=O)c2ccccc2)C1,46%,6%,-6%,-5%,46%,47%
Cc1ccc(C(=O)OCc2cc(=O)n3nc(-c4cccs4)sc3n2)cc1,/,/,18%,0%,/,/
CCCCN(C(=O)CC1CCCC1)c1c(N)n(CCCC)c(=O)[nH]c1=O,-30%,-1%,-9%,1%,-5%,-10%
Cc1ccc(C)c(N2CCN(S(=O)(=O)c3ccc4c(c3)CCN4C(=O)CCC(=O)O)CC2)c1,/,-6%,-11%,6%,?,-22%
CCN(CC)S(=O)(=O)c1cccc(-c2nnc(SCC(=O)c3ccc(Cl)s3)n2C)c1,13µM*,-2%,-16%,0%,58%,22%
Cc1ccc(OCC(O)CNS(=O)(=O)c2ccccc2C(=O)N2CCCCC2)cc1 (centres undefined),-8%,11%,-13%,3%,-6%,92%
Cc1ccc(CS(=O)(=O)c2ncc(Cl)c(C(=O)Nc3nc4ccc(C)cc4s3)n2)cc1,/,/,23%,?,/,/
Cc1ccccc1Nc1nn2c(=O)c3ccccc3nc2s1,80%,2%,?,14%,2.6µM*,-30%
CCCc1cc(-c2n[nH]c(=S)n2C(C)c2ccccc2)cs1 (centres undefined),-14%,22µM*,-3%,-2%,/,-31%
COc1ccccc1N1CCN(C(=O)C(Sc2ccccc2)c2ccccc2)CC1 (centres undefined),13µM*,-12%,-1%,0%,7%,45%
Cc1c(C(=O)NCc2ccccn2)oc2ccc(S(=O)(=O)N3CCC4(CC3)OCCO4)cc12,13µM*,-1%,6%,-5%,?,117%
COc1ccccc1CNC(=O)C(C)n1nc(C)c2c(C)n(-c3ccccc3)nc2c1=O (centres undefined),?,-4%,-2%,-8%,?,-11%
COCCNC(=O)CCC(=O)N1Cc2cccc(OC)c2Oc2ncccc21,/,/,-1%,12%,/,/
S=C(c1ccc2c(c1)OCO2)N1CCOCC1,?,-2%,4%,12%,-7%,-5%
Cc1ccccc1N1CCN(C(=O)c2ccc(Oc3ccc(C(F)(F)F)cn3)cc2)CC1,9.3µM*,-10%,8%,-9%,13µM*,?
CCOCc1c(C(=O)Nc2ccc3nc(N4CCOCC4)sc3c2)oc2ccccc12,15µM*,7%,-4%,-1%,?,139%
Cc1c(C(=O)OCc2ccccc2)[nH]c2c1C(=O)CC(c1ccco1)C2 (centres undefined),1.5µM*,-3%,-7%,?,3%,?
O=C(CSc1cn(CCNC(=O)c2c(F)cccc2F)c2ccccc12)Nc1ccc(F)cc1,/,/,4%,4%,/,/
CN1CCN(Cc2nc3ccccc3c(=O)n2Cc2nc(-c3ccc([N+](=O)[O-])cc3)cs2)CC1,?,-13%,-9%,-5%,2.6µM*,216%
COc1ccccc1NC(=O)c1ccc(-c2nc(COc3ccc(C)cc3)c(C)o2)cc1,/,/,18%,2%,/,/
O=C(CN1C(=O)c2ccccc2C1=O)Nc1sc2c(c1C(=O)NCC1CCCO1)CCC2 (centres undefined),34%,7%,4%,79µM*,102%,-20%
CN(C(=O)COc1coc(CN2CCN(c3ccccc3)CC2)cc1=O)c1ccccc1,-13%,0%,-4%,39%,13µM*,34%
SMILES,Pf growth 48h,SARS PLpro yeast,AmpC inh detg,Sm TGR inh,Pf growth 96h,AmpC no deterg
Cc1ccc2[nH]c3c(c2c1)CN(C(=O)CN1c2ccc(F)cc2CCC1C)CC3 (centres undefined),12µM*,-15%,?,0%,13µM*,17%
CCOC(=O)CSc1ccc(S(=O)(=O)N2CCC(C)CC2)cc1[N+](=O)[O-],-6%,36%,-4%,-3%,274%,-2%
COc1ccc(C(=O)N2CCCCCCC2)cc1OC1CCN(C(C)C)CC1,12%,16%,3%,-24%,3.7µM*,0%
Cc1cccc(N2CCN(C(=O)NC3CCCCC3)CC2)c1C,43%,-8%,-2%,6%,0%,3%
CSCCC(NC(=O)OCc1ccccc1)C(=O)NCc1cccnc1 (centres undefined),25%,-1%,3%,-25%,27%,0%
Fc1ccccc1CNCCc1ccc2c(c1)OCO2,30%,-8%,-10%,10µM*,15%,-22%
Cc1cc(C)cc(-n2c(C)cc(C(=O)C(=O)Nc3nnc(C)s3)c2C)c1,/,/,-13%,3%,/,/
COc1cccc(N2CCN(C(=O)c3ccc(-c4ccccc4)cc3)CC2)c1,16%,-1%,-3%,-5%,?,0%
O=C(NC1CCSC1=O)c1cccc(C(=O)NC2CCSC2=O)c1 (centres undefined),-6%,7%,?,-21%,40%,-5%
C=Cc1ccc(CSc2nc(-c3ccccc3Cl)nc3c2Cc2c(CO)cnc(C)c2O3)cc1,/,/,-8%,-5%,/,/
O=C1C(=O)N(C2CCN(S(=O)(=O)c3ccccc3)CC2)CCN1Cc1ccccc1,/,/,4%,4%,/,/
O=C(CCN1N=C(c2ccccc2)CCC1=O)NCC1CCCO1 (centres undefined),13%,25%,-6%,3%,3.7µM*,-8%
Cc1ccc(-c2nc3nc(C)cc(N4CCN(c5cccc(C)c5C)CC4)n3n2)cc1,/,/,8%,56µM*,/,/
Cc1cc(Br)ccc1NC(=O)c1cc2c(=O)n(C)c3cc(Cl)ccc3c2s1,/,/,3%,3%,/,/
CCNC(=O)CC1C(=O)N(c2ccc(F)cc2)C(=O)N1Cc1ccc(OC)c(OC)c1 (centres undefined),/,/,?,-14%,/,/
COc1cccc(C(=O)Nc2ccc3nc(N4CCOCC4)cc(C)c3c2)c1,15µM*,5%,?,4%,0.47µM*,98%
CC(C(=O)O)n1nnc2ccccc21 (centres undefined),33%,0%,5%,9%,58%,-9%
O=C(NNC(=S)NC1CCCCC1)c1ccccc1Br,13µM*,2%,2%,6%,?,-21%
O=C(Cc1ccccc1)N1CCN(S(=O)(=O)c2cccc([N+](=O)[O-])c2)CC1,1%,0%,0%,0%,25%,-2%
